Test results from PubChem BioAssay (NCI).
About 83,000 compounds went through this panel and 20% of them were active in at least one assay; those are over-represented in the sample as a whole.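 The endpoint reported here, percent growth, reads 100 for growth as untreated, 0 for no net growth and -100 for all cells dead.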 Active and inactive are the calls of the source. Rule for the calls: active = growth percent below 10; inactive = the rest.

tested on: MDA-MB-468 breast; assay: NCI-60 one-dose screen, 48 h (100 = growth as untreated, 0 = no growth, -100 = all killed); settings: 10 µM unless noted

| SMILES | growth |
| --- | --- |
| Cn1c(-c2ccccc2)cc(=O)n1-c1ccccc1 | 105% (inactive) |
| COc1ccccc1C(=O)NC(=S)Nc1ccc(-c2nc3ccccc3[nH]2)cc1 | 75.1% (inactive) |
| O=S(=O)(c1cccc(NC2=Nc3cccc4cccc2c34)c1)N1CCCC1 | 36.4% (inactive) |
| O=C1/C(=C\c2cn(C(=O)c3ccc(Cl)cc3)c3ccccc23)c2ccccc2N1C(=O)c1ccc(Cl)cc1 | 51.7% (inactive) |
| COc1cc2c(cc1OC)C(=O)/C(=C/c1cc(C)c(O)c(C)c1)S2 | 11.4% (inactive) |
| O=c1oc2ccc(Br)cc2c(=O)n1-c1ccc(I)cc1F | -0.692% (active) |
| COc1ccc(C(O)c2cc3c(N)c(C(=O)Nc4cccc(Br)c4)sc3nc2C)cc1 (centres undefined) | 19.6% (inactive) |
| O=S(=O)(Nc1ncccn1)c1ccc(Nc2ccc3nnc(-c4ccncc4)n3n2)cc1 | 103% (inactive) |
| COc1ccc(Nc2ncc(Br)c(NCCCNC(=O)c3cccs3)n2)cc1 | 51.1% (inactive) |
| Clc1ccc(Sc2cnc(-c3ccccc3)o2)cc1 | 111% (inactive) |
| CC[C@]12C=CCN3CC[C@]4(C(=C(C(=O)OC)C1)Nc1cc5c(cc14)[C@@H]1[C@H](O5)[C@@H](O)[C@@]4(CC)CC(C(=O)OC)=C5Nc6cc(O)ccc6[C@@]56CCN1C46)C32 (some centres undefined) | -51% (active) |
| CCNc1nc(-c2ccc(Cl)c(OC)c2)c(-c2ccnc(NCCCNS(=O)(=O)c3ccc(Cl)cc3)n2)s1 | 63.3% (inactive) |
| OC(CBr)c1ccnc2ccccc12 (centres undefined) | 100% (inactive) |
| O=C(CSc1nc(-c2ccccc2)cn1-c1ccc(Cl)cc1)c1ccc([N+](=O)[O-])cc1 | 72.5% (inactive) |
